From PubChem BioAssay (NCI)
About 83,000 compounds went through this panel and 20% of them were active in at least one assay; those are over-represented in the sample as a whole.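 Cells were grown in 96-well plates and exposed to the test compound at a single concentration for 48 hours; results are reported as percent growth, with values below 10 considered active.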 Calls of active or inactive are those of the source.

Experiments:
Assay in all cases: NCI-60 one-dose screen, 48 h (100 = growth as untreated, 0 = no growth, -100 = all killed)
Conditions in all cases: 10 µM unless noted
HCT-15 colon = tested on: HCT-15 colon
HT29 colon = tested on: HT29 colon
SNB-75 CNS = tested on: SNB-75 CNS
SNB-19 CNS = tested on: SNB-19 CNS
U251 CNS = tested on: U251 CNS
PC-3 prostate = tested on: PC-3 prostate
SK-MEL-5 melanoma = tested on: SK-MEL-5 melanoma
UACC-62 melanoma = tested on: UACC-62 melanoma
LOX IMVI melanoma = tested on: LOX IMVI melanoma
SK-MEL-28 melanoma = tested on: SK-MEL-28 melanoma

Measured: growth

CCOC1Oc2ccccc2C(=O)/C1=N/c1nccs1 (stereo not given)
inactive: HCT-15 colon 80% | HT29 colon 105% | SNB-75 CNS 75.1% | SNB-19 CNS 91.7% | U251 CNS 82% | PC-3 prostate 67.8% | SK-MEL-5 melanoma 101% | UACC-62 melanoma 78.7% | LOX IMVI melanoma 85.2% | SK-MEL-28 melanoma 99.9%

O=C(COc1ccc(/C=C2\Oc3ccc4ccccc4c3C2=O)cc1)c1ccc(Cl)cc1
inactive: HCT-15 colon 92% | HT29 colon 87.2% | SNB-75 CNS 83% | SNB-19 CNS 98.3% | U251 CNS 94.7% | PC-3 prostate 93.8% | SK-MEL-5 melanoma 92.6% | UACC-62 melanoma 94.3% | LOX IMVI melanoma 53.7% | SK-MEL-28 melanoma 112%

COc1ccc(-c2cc(-c3nnc(SCC(=O)Nc4ccc(C(C)=O)cc4)n3-c3ccccc3)c3ccccc3n2)cc1OC
inactive: HCT-15 colon 102% | HT29 colon 94.7% | SNB-75 CNS 102% | SNB-19 CNS 113% | U251 CNS 101% | PC-3 prostate 98.7% | SK-MEL-5 melanoma 109% | UACC-62 melanoma 111% | LOX IMVI melanoma 98.1% | SK-MEL-28 melanoma 113%

NS(=O)(=O)c1ccc(N2CC(c3nc4ccccc4[nH]3)CC2=O)cc1 (stereo not given)
inactive: HCT-15 colon 107% | HT29 colon 97.8% | SNB-75 CNS 67.9% | SNB-19 CNS 101% | U251 CNS 99.7% | PC-3 prostate 90.8% | SK-MEL-5 melanoma 99.8% | UACC-62 melanoma 97.4% | LOX IMVI melanoma 94.2% | SK-MEL-28 melanoma 103%

COP(=O)(OC)C(c1ccc(O)cc1)(c1ccc(O)cc1)c1ccc(O)cc1
inactive: HCT-15 colon 102% | HT29 colon 110% | SNB-75 CNS 112% | SNB-19 CNS 106% | U251 CNS 105% | PC-3 prostate 92.8% | SK-MEL-5 melanoma 87.3% | UACC-62 melanoma 98.7% | LOX IMVI melanoma 103% | SK-MEL-28 melanoma 118%

COC(=O)CC1=C(c2ccc([N+](=O)[O-])cc2)CCC1=O
inactive: HCT-15 colon 89.6% | HT29 colon 107% | SNB-75 CNS 82% | SNB-19 CNS 109% | U251 CNS 103% | PC-3 prostate 91.9% | SK-MEL-5 melanoma 103% | UACC-62 melanoma 100% | LOX IMVI melanoma 94.6% | SK-MEL-28 melanoma 109%

O=C(C(=O)N1CCOCC1)c1cn(CCCn2cc(C(=O)C(=O)N3CCOCC3)c3ccccc32)c2ccccc12
inactive: HCT-15 colon 104% | HT29 colon 99.7% | SNB-75 CNS 94.7% | SNB-19 CNS 93.9% | U251 CNS 102% | PC-3 prostate 89.9% | SK-MEL-5 melanoma 100% | UACC-62 melanoma 93.5% | LOX IMVI melanoma 104% | SK-MEL-28 melanoma 110%

O=c1[nH]cc(Nc2cc(Cl)c3nonc3c2[N+](=O)[O-])c(=O)[nH]1
inactive: HCT-15 colon 103% | HT29 colon 132% | SNB-75 CNS 119% | SNB-19 CNS 95.4% | U251 CNS 98.6% | PC-3 prostate 92.9% | SK-MEL-5 melanoma 105% | UACC-62 melanoma 94.9% | LOX IMVI melanoma 95% | SK-MEL-28 melanoma 83.2%

COc1cc(/C=C/C(=O)C(C(=O)/C=C/c2ccc(OC(=O)CCNC34CC5CC(CC(C5)C3)C4)c(OC)c2)C(=O)CCNC23CC4CC(CC(C4)C2)C3)ccc1OC(=O)CCNC12CC3CC(CC(C3)C1)C2 (stereo not given)
inactive: SNB-19 CNS 39.2% | PC-3 prostate 13.6% | UACC-62 melanoma 20.2%
active: HCT-15 colon -18.2% | HT29 colon -71.6% | SNB-75 CNS -32.3% | U251 CNS 7.57% | SK-MEL-5 melanoma -36.8% | LOX IMVI melanoma -72.7% | SK-MEL-28 melanoma -8.59%

Nc1ccn(C2O[C@H](CO)[C@@H](O)[C@@H]2O)c(=O)n1 (stereo not given in full)
inactive: HCT-15 colon 59.5% | HT29 colon 42.7% | SNB-75 CNS 78.6% | SNB-19 CNS 47.9% | U251 CNS 40% | PC-3 prostate 63.9% | SK-MEL-5 melanoma 45.1% | UACC-62 melanoma 22.1% | LOX IMVI melanoma 19.1% | SK-MEL-28 melanoma 68.5%

O=C(CC1Sc2ccccc2NC1=O)NNc1cccc(Cl)c1Cl (stereo not given)
inactive: HCT-15 colon 97.1% | HT29 colon 93.4% | SNB-75 CNS 92.2% | SNB-19 CNS 77.7% | U251 CNS 83.7% | PC-3 prostate 70.9% | SK-MEL-5 melanoma 85.5% | UACC-62 melanoma 85.1% | LOX IMVI melanoma 88.8% | SK-MEL-28 melanoma 101%

CC1Cc2ccccc2N1C(=O)c1ccc(C(=O)c2ccccc2)cc1 (stereo not given)
inactive: HCT-15 colon 86% | HT29 colon 89.4% | SNB-75 CNS 94.3% | SNB-19 CNS 90.5% | U251 CNS 63.5% | PC-3 prostate 97% | SK-MEL-5 melanoma 74.2% | UACC-62 melanoma 73.6% | LOX IMVI melanoma 83% | SK-MEL-28 melanoma 99.5%

COc1cc(/C=C2\CN(C)CC3=C2Nc2nc(SC)[nH]c(=O)c2C3c2cc(OC)c(OC)c(OC)c2)cc(OC)c1OC (stereo not given)
inactive: HCT-15 colon 36.6% | HT29 colon 15% | SNB-75 CNS 27.8% | SNB-19 CNS 66.8% | U251 CNS 20.6% | PC-3 prostate 68% | SK-MEL-5 melanoma 58.2% | UACC-62 melanoma 30% | SK-MEL-28 melanoma 44.9%
active: LOX IMVI melanoma 3.87%

CCOC(=O)Nc1ccc2c3c(cccc13)-c1ccccc1-2
inactive: HCT-15 colon 25.2% | SNB-19 CNS 45.1% | U251 CNS 34.5% | PC-3 prostate 49.8% | SK-MEL-5 melanoma 33.6% | UACC-62 melanoma 30.5% | LOX IMVI melanoma 30.5% | SK-MEL-28 melanoma 46%
active: HT29 colon 5.04% | SNB-75 CNS 6.18%

CCCCCCCSc1ncnc2[nH]ncc12
inactive: HCT-15 colon 60.8% | HT29 colon 89.3% | SNB-75 CNS 59.3% | SNB-19 CNS 80.9% | U251 CNS 38.3% | PC-3 prostate 78.8% | SK-MEL-5 melanoma 92.4% | UACC-62 melanoma 76.6% | LOX IMVI melanoma 65.9% | SK-MEL-28 melanoma 106%

Cc1cc(Br)c(C)cc1Br
inactive: HCT-15 colon 101% | HT29 colon 94.2% | SNB-75 CNS 100% | SNB-19 CNS 108% | U251 CNS 98.9% | PC-3 prostate 95.8% | SK-MEL-5 melanoma 96.9% | UACC-62 melanoma 102% | LOX IMVI melanoma 97.6% | SK-MEL-28 melanoma 103%

C=C(CN1CCc2c([nH]c3ccccc23)C1)c1ccc(C(=O)Nc2ccon2)cc1
inactive: HCT-15 colon 104% | HT29 colon 99.2% | SNB-75 CNS 96.6% | SNB-19 CNS 74.4% | U251 CNS 92% | PC-3 prostate 73.8% | SK-MEL-5 melanoma 88% | UACC-62 melanoma 80% | LOX IMVI melanoma 83.8% | SK-MEL-28 melanoma 97.8%

O=C(CNC(=O)c1cccc2ccccc12)Nc1ccccc1Oc1ccc(O)cc1
inactive: HCT-15 colon 27.4% [5 µM] | SNB-75 CNS 19.7% [5 µM] | SNB-19 CNS 51.9% [5 µM] | U251 CNS 20.8% [5 µM] | PC-3 prostate 31.1% [5 µM] | SK-MEL-5 melanoma 27.7% [5 µM] | UACC-62 melanoma 55% [5 µM] | LOX IMVI melanoma 40.9% [5 µM] | SK-MEL-28 melanoma 59.9% [5 µM]
active: HT29 colon 4.1% [5 µM]

COc1ccc(/C=C2/SC(=Nc3c(C)nn(-c4ccccc4)c3N)NC2=O)cc1
active: SNB-75 CNS 5.59%
inactive: HCT-15 colon 33.3% | HT29 colon 16.6% | SNB-19 CNS 51.3% | U251 CNS 40% | PC-3 prostate 29.1% | SK-MEL-5 melanoma 21.2% | UACC-62 melanoma 26.8% | LOX IMVI melanoma 33.1% | SK-MEL-28 melanoma 58.7%

CC(=O)OCC(=O)[C@@]1(O)CC[C@H]2[C@@H]3CCC4=CC(=O)CC[C@]4(C)[C@@]3(F)[C@@H](O)C[C@@]21C
inactive: HCT-15 colon 105% | HT29 colon 114% | SNB-75 CNS 113% | SNB-19 CNS 107% | U251 CNS 111% | PC-3 prostate 93.7% | SK-MEL-5 melanoma 94.8% | UACC-62 melanoma 97.3% | LOX IMVI melanoma 96.6% | SK-MEL-28 melanoma 112%

O=C(Nc1ccccc1)c1cc(-n2cnc([N+](=O)[O-])c2)cc(-n2cnc([N+](=O)[O-])c2)n1
inactive: HCT-15 colon 114% | HT29 colon 107% | SNB-75 CNS 98.9% | SNB-19 CNS 106% | U251 CNS 101% | PC-3 prostate 88.8% | SK-MEL-5 melanoma 95.6% | UACC-62 melanoma 103% | LOX IMVI melanoma 94.2% | SK-MEL-28 melanoma 122%

CCOC(=O)C(Br)=P(c1ccccc1)(c1ccccc1)c1ccccc1
inactive: HCT-15 colon 102% | HT29 colon 106% | SNB-75 CNS 118% | SNB-19 CNS 114% | U251 CNS 87.7% | PC-3 prostate 99.9% | SK-MEL-5 melanoma 87.6% | UACC-62 melanoma 92.8% | LOX IMVI melanoma 101% | SK-MEL-28 melanoma 107%

C/C=C(/C(=C/C)c1ccc(O)cc1)c1ccc(O)cc1
active: SNB-75 CNS 9.32% | SK-MEL-5 melanoma 5.64%
inactive: HCT-15 colon 31.7% | HT29 colon 38.6% | SNB-19 CNS 34.6% | U251 CNS 32.8% | PC-3 prostate 46.2% | UACC-62 melanoma 31.2% | LOX IMVI melanoma 39.1% | SK-MEL-28 melanoma 52.4%

N#Cc1c(-c2ccc(F)cc2)n2c(nc1=O)SC(=O)C2=O
inactive: HCT-15 colon 106% | HT29 colon 105% | SNB-75 CNS 83.8% | SNB-19 CNS 103% | U251 CNS 92.2% | PC-3 prostate 92.1% | SK-MEL-5 melanoma 96.5% | UACC-62 melanoma 80.2% | LOX IMVI melanoma 87.3% | SK-MEL-28 melanoma 102%

CCSc1nc(Nc2ccc(S(=O)(=O)Nc3ccon3)cc2)c(C#N)c(-c2cccc(Br)c2)n1
inactive: HCT-15 colon 87.3% | HT29 colon 91.8% | SNB-75 CNS 93.3% | SNB-19 CNS 100% | U251 CNS 81.1% | PC-3 prostate 79.6% | SK-MEL-5 melanoma 85.4% | UACC-62 melanoma 91.5% | LOX IMVI melanoma 94.1% | SK-MEL-28 melanoma 103%

CC[C@@H](C)/C=C(C)/C=C/C(O)=C1\C(=O)N[C@@H](Cc2ccc(OC(=O)[C@@](OC)(c3ccccc3)C(F)(F)F)cc2)C1=O
inactive: HCT-15 colon 102% | HT29 colon 114% | SNB-75 CNS 101% | SNB-19 CNS 96.6% | U251 CNS 83.9% | PC-3 prostate 37.3% | SK-MEL-5 melanoma 110% | UACC-62 melanoma 98.9% | LOX IMVI melanoma 50.3% | SK-MEL-28 melanoma 103%
